Bioassay records from PubChem BioAssay.
An excerpt weighted towards active compounds, which were near 2.9% of everything screened.
RAM inhibit = inhibitors of the yeast RAM network; inhibition, % at 50 µM; 1.8% of 190,000 active; S. cerevisiae dse1pr::URA3 reporter, 5-FOA growth OD615, 2 d; analog-sensitive cbk1-as2 kinase mutant strain; AID 868;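 active = inhibition above a set limit, 3 SD over mean compound inhibition, cut at about 8.4% in these data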;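 note: 0% = DMSO-only wells with no growth and 100% = 10 µM 1-NA-PP1 full growth; inhibition rescues growth on 5-FOA so higher OD means more RAM inhibition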
SKN-1 inh = blocks SKN-1 activity in C. elegans. C. elegans VP596 Pgst-4::GFP/RFP ratio, acrylamide-induced, 24 h. inhibition, % at 21.8 µM. 0.49% of 360,000 active. AID 624304;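 active = interference check ratio from 0.5 to 1.5 plus GFP to RFP signal ratio inhibition reaching or exceeding a fixed threshold, cut at about 30% in these data, passing the limit was not always enough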
NR1D1 modulator = modulators of human Rev-erb alpha DNA binding | P20393 | Rev-erbα–FITC-DNA binding, fluorescence polarization, 90 min | 0.79% of 370,000 active | activity, % at 10 µM | AID 1259318;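 active = activity above about 14%, limit read from the data; passing the limit was not always enough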;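 note: 0% = DMSO wells with 35 nM protein and 100% = DMSO wells with 750 nM protein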
PG9 Ab binder = binds the HIV-1 gp120 antibody PG9; TR-FRET gp120-PG9 antibody binding; inhibition, % at 6.7 µM; 0.43% of 360,000 active; AID 624416; in the data active = inhibition above about 8.5%
PGE2 EP2 inh = EP2 receptor (human) inhibition; P43116; C6 glioma cells expressing human EP2, cAMP TR-FRET; cells stimulated with saturating PGE2; inhibition, % at 25 µM; 0.52% of 260,000 active;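 active = percent inhibition above 40 after rounding to a whole number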;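 note: rat C6 glioma host cells with rolipram phosphodiesterase inhibitor present; the protocol text gives 20 µM as final concentration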
Target sequence (P43116 whole entry, looked up): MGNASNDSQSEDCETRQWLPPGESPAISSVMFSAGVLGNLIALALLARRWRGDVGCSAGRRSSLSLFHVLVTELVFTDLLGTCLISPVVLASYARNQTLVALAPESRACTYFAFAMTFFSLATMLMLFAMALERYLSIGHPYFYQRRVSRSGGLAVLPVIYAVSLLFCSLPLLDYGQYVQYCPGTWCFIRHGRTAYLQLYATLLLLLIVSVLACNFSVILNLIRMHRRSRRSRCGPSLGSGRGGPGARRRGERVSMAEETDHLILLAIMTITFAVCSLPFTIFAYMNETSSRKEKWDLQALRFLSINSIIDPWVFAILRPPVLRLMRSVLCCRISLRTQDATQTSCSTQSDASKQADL
EP2 modulator = modulates human prostaglandin E2 receptor EP2 signaling; EP2-expressing cells, cAMP HTRF FRET, PGE2 co-stimulation; P43116; 0.83% of 260,000 active; induction, % at 25 µM; AID 940;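 active = compounds whose cAMP rise, as percent of the full-agonist control response, exceeds 60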;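 note: rat C6 glioma line stably carrying human EP2 under a CMV promoter; the protocol text gives 20 µM as final concentration; 100% = response of wells given 1 µM PGE2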
EP2 confirm = human EP2 receptor cAMP induction, negative in counter-screens | shares compounds with EP2 modulator | C6 glioma EP2 cells, cAMP HTRF induction; plus low (about EC15) PGE2 agonist | calls only at 20 µM (by protocol) | 47% of 1,300 active;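 active = cAMP induction above 50% in the main assay while under 30% in all four parallel counter assays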;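 note: rat C6 glioma cells stably expressing human EP2 receptor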
The depositor's hits bear a star.

For COc1ccc(F)c([C@@H]2NC(=O)CC[C@H]2NCc2cc(OC)c3c(c2)OCO3)c1 the results were PGE2 EP2 inh 1 and EP2 modulator -9.
`C=CCn1c(=O)c2c(nc(-c3ccc(S(=O)(=O)O)cc3)n2C)n(C)c1=O` gave SKN-1 inh -9, NR1D1 modulator -5, PG9 Ab binder -1, PGE2 EP2 inh 19, EP2 modulator 66* and EP2 confirm inactive.
CCC(=O)c1cn(CC(=O)Nc2cc(OC)ccc2OC)c2ccccc12 was read as PGE2 EP2 inh 9 and EP2 modulator -4.
For CCOC(=O)c1c(-c2ccc(C)cc2)csc1NC(=O)CCN1CC(C)OC(C)C1 (stereo not drawn) the results were RAM inhibit 0, SKN-1 inh 12, NR1D1 modulator 5, PG9 Ab binder 0, PGE2 EP2 inh 6, EP2 modulator 86* and EP2 confirm active.
Cc1cc(O)c(C=O)c2c1C(=O)Oc1c(C)c(O)c3c(c1O2)C(O)OC3=O (stereo not drawn) was read as PGE2 EP2 inh 13, EP2 modulator 51 and EP2 confirm inactive.
Screening CCOC(=O)C1CCCN(c2c(C(=O)c3ccccc3)cnc3ccc(OC)cc23)C1 (stereo not drawn) returned RAM inhibit -2, SKN-1 inh -9, NR1D1 modulator -1, PG9 Ab binder 1, PGE2 EP2 inh 7, EP2 modulator 68* and EP2 confirm inactive.
Screening Cc1cc2ccccn2c1C(=O)c1ccc(Cl)cc1 returned RAM inhibit 1, SKN-1 inh 17, NR1D1 modulator 4, PG9 Ab binder -4, PGE2 EP2 inh 6, EP2 modulator 65* and EP2 confirm inactive.
N#Cc1c(-c2ccccc2)nc(-c2cccnc2)[nH]c1=O was read as SKN-1 inh 0, NR1D1 modulator -4 and PG9 Ab binder 4.
Cc1cc(=O)oc2cc(OCC(=O)Nc3ccc4[nH]c(=O)[nH]c4c3)ccc12 was read as SKN-1 inh 4, NR1D1 modulator 5 and PG9 Ab binder -2.
`COc1ccccc1OCCCn1cc(C#N)c2ccccc21` gave RAM inhibit 5, SKN-1 inh 6, NR1D1 modulator 0, PG9 Ab binder -2, PGE2 EP2 inh 10 and EP2 modulator -14.
Screening CCOC(=O)CCCCCCCCCCCCC1C=CCC1 (stereo not drawn) returned PGE2 EP2 inh 10, EP2 modulator 54 and EP2 confirm active.
CCSC1=N/C(=C\c2ccccc2)C(=O)N1c1ccc(OC)cc1 was read as RAM inhibit 10*, SKN-1 inh 0, NR1D1 modulator 1, PG9 Ab binder -1, PGE2 EP2 inh 6, EP2 modulator 79* and EP2 confirm active.
`Cn1c(C(=O)OC(C(=O)NCc2ccco2)c2ccccn2)cc2sccc21` (stereo not drawn) gave PGE2 EP2 inh 11 and EP2 modulator -26.
For CCNc1c2c3c(cccc3n(C)c1=O)C(=O)c1ccccc1-2 the results were RAM inhibit 0, PGE2 EP2 inh 2 and EP2 modulator 56.
For O=C(O)c1ccc(CNCc2cccc(Cl)c2Cl)cc1 the results were RAM inhibit 1, SKN-1 inh 17, NR1D1 modulator 0, PG9 Ab binder -1, PGE2 EP2 inh 7, EP2 modulator 68* and EP2 confirm inactive.
`CC1CCN(c2nc(-c3ccccc3O)nc3ccccc23)CC1` gave RAM inhibit 1, SKN-1 inh 14, NR1D1 modulator 2, PG9 Ab binder 3, PGE2 EP2 inh 10 and EP2 modulator 31.
Screening Cc1ccc(-n2cc(-c3ccccc3)c3c(N4CCOCC4)ncnc32)cc1 returned RAM inhibit 1, SKN-1 inh -1, NR1D1 modulator -1, PG9 Ab binder 0, PGE2 EP2 inh 12, EP2 modulator 69* and EP2 confirm inactive.
O=C(c1ccc([N+](=O)[O-])cc1[N+](=O)[O-])N1CCc2ccccc21 was read as SKN-1 inh 13, NR1D1 modulator -4 and PG9 Ab binder -1.
